Test results from PubChem BioAssay (NCATS).
Results filed as inconclusive are left out. Where a call stands in place of a potency, no number is given. Active and inactive are the calls of the source. Unless noted, calls follow the shape of the dose curve; as a rule, active = well fitted curve in the direction sought with a large enough effect; inconclusive = small, poorly fitted or top-dose-only effect, or another doubt; inactive = no such curve, though single readings can be large; an effect the other way counts as inactive or inconclusive.

Legend:
[1] = target: Guanidinoacetate N-methyltransferase (Homo sapiens) (UniProt Q14353); experiment: Confirmatory Screen for Target Class Profiling of Small Molecule Inhibitors of Methyltransferases (AID 1745852; calls by dose curve); details: activity change, negative = inhibition: at 57.3 µM (top of the series) unless noted
[2] = target: Nicotinamide N-methyltransferase (Homo sapiens) (UniProt P40261); experiment: as above; details: MTase-Glo luminescence, SAH detection, recombinant enzyme; measured here: NNMT max response; stronger effect = lower value
[3] = target: Phenylethanolamine N-methyltransferase (Homo sapiens) (UniProt P11086); experiment: as above; details: MTase-Glo luminescence, SAH detection, recombinant enzyme; measured here: PNMT max response; stronger effect = lower value
[4] = NCATS anti-infectives library activity on HEK293 viability as a counter-qHTS vs the C. elegans viability qHTS (AID 1745854); also: potency is read from the fitted curve at half-maximal effect
Method in brief: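 CellTiter-Glo luminescence, read on a CCD imager, scored viability of HEK293 cells after 24 hr compound exposure at 37C. Library tested in several concentrations, 1:5 steps, up to 41.7 uM; digitonin served as control.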

[5] = Viability counterscreen for antagonist of constitutive androstane receptor (CAR) against the NCATS DSHEA and TCM libraries (AID 1794837);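 also: compound exposure lasted 24 h before viability reading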
Method in brief: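 HepG2-CYP2B6-hCAR cells, 2,500/well, were exposed 24 hr at 37C to substances together with 48 uM CITCO (final). Viability was read as CellTiter-Fluor fluorescence (Ex/Em 405/540 nm) after 1 hr.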

[6] = Viability counterscreen for agonist of constitutive androstane receptor (CAR) against the NCATS DSHEA and TCM libraries (AID 1794838);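 also: HepG2 cells with CYP2B6 reporter and hCAR plus 0.75 µM PK11195 antagonist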
Method in brief: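 HepG2-CYP2B6-hCAR cells (2,500/well) treated 24 h at 37C with compounds plus 0.75 uM PK11195; viability read by CellTiter-Fluor fluorescence, Ex/Em 405/540 nm.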

[7] = target: Nuclear receptor subfamily 1 group I member 3 (Homo sapiens) (UniProt Q14994); experiment: Primary qHTS for agonist of constitutive androstane receptor (CAR) against the NCATS DSHEA and TCM libraries (AID 1794839);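 also: HepG2 cells expressing human CAR with a CYP2B6 reporter plus PK11195 antagonist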
Method in brief: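 HepG2-CYP2B6-hCAR cells, 2,500/well, attached 5 h, then dosed with 0.75 µM PK11195 (final) for 24 h at 37 °C. Luciferase luminescence read (ONE-Glo); CellTiter-Fluor viability (Ex/Em 405/540 nm) in same wells; CITCO positive control.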

[8] = HepG2 viability counterscreen (readout 2: ATP content) against the NCATS DSHEA and TCM libraries (AID 1794840)
Method in brief: (§1)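 HepG2 cells, 1,000/well, attached ~4 h, then exposed ~24 h at 37C to substances. Protease activity read by fluorescence of 25 uM GF-AFC (Ex/Em 380/510 nm) after 30 min; ATP then by CellTiter-Glo luminescence.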

[9] = HepG2 viability counterscreen (readout 1: protease activity) against the NCATS DSHEA and TCM libraries (AID 1794841);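 also: cells exposed to compounds for about 24 h before the protease read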
Method in brief: as §1

[10] = NCATS anti-infectives library activity on the primary C. elegans qHTS viability assay (AID 1745855; calls by dose curve; also: potency is read from the fitted curve at half-maximal effect)
Method in brief: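 Titration-based screen in worms: eggs hatched overnight in M9, L1 larvae fed TOP10 capsules in S medium with compound, incubated 21 °C for 7 days; fluorescent objects gated by size and intensity at days 0, 3 and 7.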

Phenylethanolamine N-methyltransferase (Homo sapiens), sequence (P11086 whole entry, looked up): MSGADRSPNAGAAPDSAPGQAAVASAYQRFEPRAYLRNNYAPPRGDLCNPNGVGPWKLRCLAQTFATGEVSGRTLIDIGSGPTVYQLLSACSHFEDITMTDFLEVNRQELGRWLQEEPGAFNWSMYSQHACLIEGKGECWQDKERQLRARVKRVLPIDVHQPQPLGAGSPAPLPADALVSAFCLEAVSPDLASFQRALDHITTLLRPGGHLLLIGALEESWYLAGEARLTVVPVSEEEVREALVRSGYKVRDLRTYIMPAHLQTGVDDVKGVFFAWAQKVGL
Nuclear receptor subfamily 1 group I member 3 (Homo sapiens), sequence (Q14994 whole entry, looked up): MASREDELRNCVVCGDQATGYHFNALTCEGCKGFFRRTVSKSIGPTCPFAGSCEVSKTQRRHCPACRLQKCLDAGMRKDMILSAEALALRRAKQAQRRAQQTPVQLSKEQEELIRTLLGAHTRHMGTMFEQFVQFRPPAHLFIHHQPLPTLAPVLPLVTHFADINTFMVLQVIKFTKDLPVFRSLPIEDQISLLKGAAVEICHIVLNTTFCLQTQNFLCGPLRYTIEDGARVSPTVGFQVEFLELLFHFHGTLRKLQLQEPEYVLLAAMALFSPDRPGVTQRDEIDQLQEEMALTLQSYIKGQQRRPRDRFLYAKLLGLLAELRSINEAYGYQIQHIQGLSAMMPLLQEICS
Nicotinamide N-methyltransferase (Homo sapiens), sequence (P40261 whole entry, looked up): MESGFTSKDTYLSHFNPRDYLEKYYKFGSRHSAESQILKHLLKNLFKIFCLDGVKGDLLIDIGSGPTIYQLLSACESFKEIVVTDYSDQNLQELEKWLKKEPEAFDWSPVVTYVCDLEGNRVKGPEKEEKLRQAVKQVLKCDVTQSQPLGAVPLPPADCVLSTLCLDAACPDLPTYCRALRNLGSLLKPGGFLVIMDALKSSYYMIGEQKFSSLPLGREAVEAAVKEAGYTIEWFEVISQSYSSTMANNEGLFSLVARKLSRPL

C=C[C@H]1[C@H](O[C@@H]2O[C@H](CO)[C@@H](O)[C@H](O)[C@H]2O)OC=C(C(=O)OC)[C@H]1C/C=C(/C=O)[C@@H]1C(C(=O)OC)=CO[C@@H](O[C@@H]2O[C@H](CO)[C@@H](O)[C@H](O)[C@H]2O)[C@@H]1C=C
activity change, negative = inhibition [1]: 0% [at 19.1 µM]
activity [2]: 0%
activity [3]: 4.52%

COC(=O)C1=CO[C@@H](O[C@@H]2O[C@H](CO)[C@@H](O)[C@H](O)[C@H]2O)[C@H]2[C@@H]1CC(OC)O[C@@H]2C (stereo partly drawn)
activity change, negative = inhibition [1]: -2.71% [at 29.8 µM]
activity [2]: -1.72%
activity [3]: -2.32%

COc1cc(/C=C/C(=O)OC[C@H]2O[C@@](CO)(O[C@H]3O[C@H](CO)[C@@H](O)[C@H](O)[C@H]3O)[C@@H](OC(=O)/C=C/c3ccc(O)c(OC)c3)[C@@H]2O)ccc1O
activity change, negative = inhibition [1]: -4.9% [at 19.1 µM]
activity [2]: -6.08%
activity [3]: -2.86%

COc1cc2c(cc1OC)N1C(=O)C[C@]34C=CCN5CC[C@@H]2[C@@H](CC3)[C@]514
Potency [1]: inactive
activity [2]: 1.78%
activity [3]: 3.88%

O=C(c1ccccc1)c1ccc2nc(NC(=O)c3csc(C4CCN(c5ncnc6ccsc56)CC4)n3)[nH]c2c1
activity change, negative = inhibition [1]: 0.0948%
activity [2]: -42%
activity [3]: -13.7%
Potency [4]: 10 µM (active)

CCO[C@@H]1OC(=O)C[C@@H]1NC(=O)[C@@H]1CCCN1C(=O)[C@@H](NC(=O)c1ccc(N)c(Cl)c1)C(C)(C)C
Potency [4]: inactive

Cc1cc(C)cc(C(=O)NOCCCCCC(=O)NO)c1
Potency [4]: inactive

CC(C)=CCC[C@](C)(O)[C@H]1CC[C@]2(C)[C@@H]1[C@H](O)CC1[C@@]3(C)CC[C@H](O)C(C)(C)[C@@H]3[C@@H](O[C@@H]3O[C@H](CO)[C@@H](O)[C@H](O)[C@H]3O[C@@H]3O[C@H](CO)[C@@H](O)[C@H](O)[C@H]3O)C[C@]12C (stereo partly drawn)
outcome [5]: inactive
outcome [6]: inactive
outcome [7]: inactive
outcome [8]: inactive
outcome [9]: inactive

CCNCc1nc2c(N)nc3ccccc3c2n1CC(C)(C)O
Potency [4]: inactive

O=C(N/N=C/c1ccc(O)c(O)c1)c1cc2ccccc2cc1O
Potency [4]: inactive
Potency [10]: 20.5 µM (active)

Nc1ncnc2c([C@@H]3N[C@H](CO)[C@@H](O)[C@H]3O)c[nH]c12
Potency [4]: inactive

COc1ccc(C(=O)C2CCN(CC(=O)N(Cc3nc4c(c(=O)[nH]3)COCC4)CC3CC3)CC2)cc1
Potency [4]: inactive

O=C(/C=C/c1cccc(S(=O)(=O)Nc2ccccc2)c1)NO
Potency [4]: inactive

CC(C)C(NC(=O)c1ccc2ccccc2n1)C(=O)NC(CC(=O)O)C(=O)COc1c(F)cccc1F (stereo not drawn)
Potency [4]: inactive

OC[C@H]1O[C@@H](OC[C@H]2O[C@@H](OC/C=C/c3ccccc3)[C@H](O)[C@@H](O)[C@@H]2O)[C@@H](O)[C@@H]1O
outcome [5]: inactive
outcome [7]: inactive
outcome [8]: inactive
outcome [9]: inactive

CC(C)c1cc(C(=O)N2CC[C@H](NC(=O)C3CC3)C2)n[nH]1
Potency [4]: inactive

C[C@H](NC(=O)CCc1nc2ccccc2c(=O)[nH]1)c1ccccc1
Potency [4]: inactive
Potency [10]: inactive

C[C@@]1(O)[C@H](O)[C@@H](CO)O[C@H]1n1ccc(N)nc1=O
Potency [4]: inactive

Cc1cc(OCc2nnc(SC3CCCC3)n2-c2cccnc2)ccc1-c1ccc(S(C)(=O)=O)cc1
Potency [4]: 11.2 µM (active)

O=C(COc1cccc2c(=O)[nH]ccc12)c1ccccc1
Potency [4]: inactive

CCN(CC)Cc1ccc(C(=O)N(CCc2ccccc2OC)[C@@H]2CCNC2)cc1
Potency [4]: inactive

CN[C@H](CC(C)C)C(=O)N[C@H]1C(=O)N[C@@H](CC(N)=O)C(=O)N[C@H]2C(=O)N[C@H]3C(=O)N[C@H](C(=O)N[C@H](C(=O)O)c4cc(O)cc(O)c4-c4cc3ccc4O)[C@H](O[C@H]3C[C@](C)(N)[C@@H](O)[C@H](C)O3)c3ccc(c(Cl)c3)Oc3cc2cc(c3O[C@@H]2O[C@H](CO)[C@@H](O)[C@H](O)[C@H]2O[C@H]2C[C@](C)(NCc3ccc(-c4ccc(Cl)cc4)cc3)[C@@H](O)[C@H](C)O2)Oc2ccc(cc2Cl)[C@H]1O
Potency [4]: inactive

CCOCc1nc2c(N)nc3ccccc3c2n1CC(C)(C)O
Potency [4]: inactive

[N-]=[N+]=N[C@]1(CO)O[C@@H](n2ccc(=O)[nH]c2=O)[C@@H](O)[C@@H]1O
Potency [4]: inactive

CN1CCc2nc(C(=O)N[C@@H]3C[C@@H](C(=O)N(C)C)CC[C@@H]3NC(=O)C(=O)Nc3ccc(Cl)cn3)sc2C1
Potency [4]: inactive

CS(=O)(=O)c1ccc(-c2nnc(/C=C/c3nnc(-c4ccc(C#N)cc4)o3)n2-c2ccccc2Cl)nc1
Potency [4]: inactive

CC(C)C[C@H](CC(=O)NO)C(=O)N[C@@H](Cc1ccc2ccccc2c1)C(=O)N[C@@H](C)C(=O)NCCN
Potency [4]: inactive

N#C[C@@H]1CCCN1C(=O)CNC12CC3CC(CC(O)(C3)C1)C2
Potency [4]: inactive

Cc1cc(N2CCN([C@@H]3CN[C@H](C(=O)N4CCSC4)C3)CC2)n(-c2ccccc2)n1
Potency [4]: inactive

CC1CC[C@]2(C(=O)O)CC[C@]3(C(=O)O)C(=CCC4[C@@]5(C)CC[C@H](OC6OC(C)C(O)C(OC7OC(CO)C(O)C(O)C7O)C6O)C(C)(C)C5CC[C@]43C)C2C1C (stereo partly drawn)
outcome [5]: inactive
outcome [6]: inactive
outcome [7]: inactive
outcome [8]: inactive
outcome [9]: inactive

CC(C)=CCC(O)/C(C)=C/CO[C@@H]1O[C@H](CO)[C@@H](O)[C@H](O)[C@H]1O (stereo partly drawn)
activity change, negative = inhibition [1]: 0%
activity [2]: 0%
activity [3]: 5.19%
outcome [5]: inactive
outcome [6]: inactive
outcome [7]: inactive
outcome [8]: inactive
outcome [9]: inactive

CC(C)c1cc(C(=O)N2CC[C@@H](NC(=O)C3CC3)C2)n[nH]1
Potency [4]: inactive

COc1c2c(cc3c1-c1c(cc4c(c1OC)OCO4)CC(C)C(C)C3)OCO2 (stereo not drawn)
Potency [4]: inactive

COC(=O)[C@@]1(c2ccc(C)cc2)C[C@H]1CN1CCC(O)(c2ccccc2)CC1
Potency [4]: inactive
Potency [10]: inactive

C[C@@]12CC[C@@H]3[C@@](CC[C@H]4[C@@]3(C)CCC[C@@]4(C)C(=O)O)(CC1=O)C2
outcome [5]: inactive
outcome [6]: inactive
outcome [7]: inactive
outcome [8]: inactive
outcome [9]: inactive

CC(C)=CCC[C@](C)(O[C@@H]1O[C@H](CO[C@@H]2O[C@H](CO)[C@@H](O)[C@H](O)[C@H]2O)[C@@H](O)[C@H](O)[C@H]1O)C1CC[C@]2(C)[C@@H]1[C@H](O)CC1[C@@]3(C)CC[C@H](O[C@@H]4O[C@H](CO)[C@@H](O)[C@H](O)[C@H]4O[C@@H]4O[C@H](CO)[C@@H](O)[C@H](O)[C@H]4O)C(C)(C)[C@@H]3CC[C@]12C (stereo partly drawn)
outcome [5]: inactive
activity change, negative = cytotoxicity [6]: 3.8% [at 8.32 µM] (inactive)
outcome [7]: inactive
outcome [8]: inactive
outcome [9]: inactive

Cc1ccc(NC(=O)C(=O)NC2CC(C)(C)NC(C)(C)C2)cc1
Potency [4]: inactive

Cc1cc(C)c(Nc2ccnc(Nc3ccc(C#N)cc3)n2)c(C)c1
Potency [10]: 5.15 µM (active)
